The values below come from PubChem BioAssay AID504832 (National Center for Advancing Translational Sciences (NCATS), 2011).

“And” between values parts separate entries of the source, which are not always exact repeats. Equal entries are not always repeated. The whole screen tested about 310,000 compounds, of which about 18,000 (5.8%) were called active. Roughly 22% stayed inconclusive and do not appear here. Calls follow the shape of the dose curve; as a rule, active = well fitted inhibition curve with a large enough effect; inconclusive = small, poorly fitted or top-dose-only effect, or another doubt; inactive = no such curve, though single readings can be large or run the other way. Shown is part of a subset that was picked to be rich in actives. A structure can be active in one record and inactive in another.
% is scaled to controls: 0 for no effect and ±100 for the full control effect; potency is read from the fitted curve at half-maximal effect.

The experiment can be described thus: Primary qHTS for delayed death inhibitors of the malarial parasite plastid, 48 hour incubation. Particulars: P. falciparum luciferase growth in erythrocytes; series mostly up to 28.7 µM; activity change, negative = inhibition: at the top concentration. In short, it runs like this:
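Luminescence readout; reporter = integrated firefly luciferase in P. falciparum. RBC culture at 2% hematocrit, 0.1% parasitemia final, 37 C/5% CO2; decreased signal taken as growth inhibition.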
A general note: In qHTS, concentration-response curves come from the screen itself.
Turning to `O=C(Nc1ccc(NC(=O)c2cccs2)cn1)c1ccco1`, the “activity change, negative = inhibition” value was 281% (inactive).

Turning to `COc1ccc2nc(SCc3ccccc3)nc(C)c2c1`, the “activity change, negative = inhibition” value is 255% (inactive).

Take `COC(=O)C(C)Oc1ccc2c(-c3cccc([N+](=O)[O-])c3)cc(=O)oc2c1` (stereo unspecified): the “activity change, negative = inhibition” value was 0.049% (inactive).

Consider `COc1ccc2c(c1)C=CC1(O2)N(CCO)c2ccccc2C1(C)C` (stereo unspecified), for which the Potency is 13.1 µM (active).

For the compound `COc1ccc(C(=O)NC2CC2)cc1OC1CCN(Cc2cnn(C)c2)CC1`, the “activity change, negative = inhibition” value is 3.24% (inactive).

On to `Cc1ccc2c(c1)C1CN(C)CCC1N2S(=O)(=O)c1ccc(Oc2ccc([N+](=O)[O-])cc2)cc1` (stereo unspecified), for which the Potency was 8.28 µM (active).

For the compound `CC(=O)O[C@H]1CC[C@@]2(C)[C@@H](CC[C@@H]3[C@@H]2CC[C@]2(C)[C@@H](C(C)(C)O)C[C@@H]32)C1`, the “activity change, negative = inhibition” value was -8.46% (inactive).

Regarding `S=C(c1ccccc1)N1CCCC1`, the “activity change, negative = inhibition” value was 6.41% (inactive).

On to `COc1cccc(NC(=O)CN2CCN(CC(=O)Nc3ccccc3Cl)CC2)c1`, for which the “activity change, negative = inhibition” value is -21.8% (inactive).

For the compound `O=C(NCC1CCCO1)c1cc2c([nH]c3ccccc32)c(-c2ccc(F)cc2)n1` (stereo unspecified), the Potency is 9.28 µM (active).

With `Cc1ccc(Nc2ncnc3c2cnn3C)c(C)c1`, the “activity change, negative = inhibition” value was 4.24% (inactive).

As to `O=S(=O)(NCc1ccc(Cl)cc1Cl)c1cccs1`, the “activity change, negative = inhibition” value is 42.9% (inactive).

`CCOc1cccc(SCc2noc(C(=O)NC(C)C)c2C(=O)O)c1`: the “activity change, negative = inhibition” value is 21.5% (inactive).

In the case of `C=CCCC(=O)Nc1nc(C)c(-c2csc(Nc3ccc(Cl)cc3)n2)s1`, the Potency was 1.47 µM (active).

Consider `CC(CN1CCOCC1)OC(=O)c1ccc(Cl)cc1Cl` (stereo unspecified), for which the “activity change, negative = inhibition” value is 2.65% (inactive).

For the compound `COc1cccc(NC(=O)COC(=O)/C=C/c2ccco2)c1`, the “activity change, negative = inhibition” value was 23.3% (inactive).

`COc1cccc(/C=N/Nc2ccc(Cl)nn2)c1`: the “activity change, negative = inhibition” value is 79.7% (inactive).

For the compound `Clc1ncn(CCOc2ccccc2)c1Cl`, the “activity change, negative = inhibition” value was 8.95% (inactive).

Turning to `CC1CN(C(=S)Nc2ccc(Br)cc2Cl)CC(C)O1` (stereo unspecified), the “activity change, negative = inhibition” value was 9.95% (inactive).

`O=C(OC1CCOC1=O)c1cccc(S(=O)(=O)Nc2ccc(F)cc2)c1` (stereo unspecified): the “activity change, negative = inhibition” value is -6.89% (inactive).

`CC1CC(C)CN(CCCNC(=O)Cn2ncc3c([nH]c4ccccc43)c2=O)C1` (stereo unspecified): the “activity change, negative = inhibition” value was 6.15% (inactive).

Consider `O=[N+]([O-])c1cccc(/C([O-])=C(/C(=S)Nc2ccccc2F)[n+]2ccccc2)c1`, for which the “activity change, negative = inhibition” value is 57.9% (inactive).

For the compound `COC(c1ccccc1)(c1ccccc1)C(Oc1nc(C)cc(C)n1)C(=O)O` (stereo unspecified), the Potency result is “inactive and 11.7 µM (active)”.

Turning to `CS(=O)(=O)c1ccccc1C(=O)Nc1ccc2sccc2c1`, the “activity change, negative = inhibition” value is 8.68% (inactive).

Regarding `CC(=O)c1ccc(S(=O)(=O)NCCC(=O)N2CCN(c3ccccn3)CC2)cc1`, the “activity change, negative = inhibition” value was -21.6% (inactive).

Take `Cc1nn(CC(=O)N2CCCCC2)c(=O)c2nn(-c3ccccc3)c(C)c12`: the “activity change, negative = inhibition” value is -5.66% (inactive).

For `O=C(NC1CCN(Cc2ccccc2)CC1)c1c(F)cccc1F`, the “activity change, negative = inhibition” value was -5.58% (inactive).

With `O=C1N=C(N2CCOCC2)S/C1=C\C=C/c1ccccc1`, the “activity change, negative = inhibition” value is 123% (inactive).

Turning to `O=C(Nc1ccccc1N1CCCC1)c1ccc2ccccc2c1`, the “activity change, negative = inhibition” value is 10% (inactive).

For the compound `CCCCNC(=O)N(O)C1N(/N=C/c2ccc(N(C)C)cc2)C(=S)SC1(C)C` (stereo unspecified), the activity change, negative = inhibition is -2.29% [at 0.00184 µM] (inactive).

On to `CCOC(=O)c1ccccc1NC(=O)COC(=O)CCC(=O)N1CCOCC1`, for which the “activity change, negative = inhibition” value is 46.9% (inactive).

For `Cc1ccc(-n2ncc3c2CC(C)(C)CC3NC(=O)CCc2cnn(C)c2)cc1` (stereo unspecified), the “activity change, negative = inhibition” value is -10.4% (inactive).

Turning to `O=C(c1cc2cc(Br)cc(Br)c2oc1=O)N1CCOCC1`, the “activity change, negative = inhibition” value is 67.9% (inactive).

For the compound `CCN(C(=O)CSc1nnc(-c2ccncc2)o1)c1ccccc1`, the “activity change, negative = inhibition” value is -1.9% (inactive).

In the case of `C=CCSc1nc2c(c(=O)[nH]c(=O)n2C)n1Cc1ccccc1`, the “activity change, negative = inhibition” value was 29.2% (inactive).

In the case of `c1ccc2c(c1)CSc1sccc1C2=C1CCNCC1`, the Potency is 11.7 µM (active).

As for `CCN1/C(=C\c2ccc3ccccc3[n+]2CC)Sc2cc(C)ccc21`, the Potency was 1.17 µM (active).

Consider `COc1ccc(NC(=O)CN2C(=O)COc3ccc(S(=O)(=O)N4CCOCC4)cc32)c(OC)c1`, for which the “activity change, negative = inhibition” value was 0% (inactive).

Regarding `O=C(NCc1ccccc1)C1=C[C@H](C2CC2)C[C@H](OCc2ccc(CO)cc2)O1`, the “activity change, negative = inhibition” value was -0.787% (inactive).

On to `CCOC(=O)C1=C(c2ccc(OC)cc2)C(=O)c2ccccc2C1=O`, for which the Potency was 2.94 µM (active).

Consider `Cc1ccc(S(=O)(=O)Oc2ccc(/C=N/NC(=O)c3ccncc3)cc2)cc1`, for which the “activity change, negative = inhibition” value is -9.78% (inactive).

For `COc1ccc(NC(=O)CSc2ccc(-c3ccco3)nn2)c(OC)c1`, the “activity change, negative = inhibition” value was -14.8% (inactive).

Regarding `CC(C)N(Cc1nnc(-c2ccccc2Br)o1)C(=O)c1cc(Cl)nc2ccccc12`, the Potency was 9.28 µM (active).

As to `Cc1cccc(N2CCN(C(C)C(=O)N3CCc4ccccc43)CC2)c1C` (stereo unspecified), the “activity change, negative = inhibition” value is -2.14% (inactive).

On to `Cc1ccc2c(C)c(C(=O)N(C)Cc3ccncn3)oc2c1C`, for which the “activity change, negative = inhibition” value is -0.404% (inactive).

For `CC(C)c1ccc(/C=C2\NC(=O)NC2=O)cc1`, the “activity change, negative = inhibition” value was 34.2% (inactive).

`COc1ccc(-c2nn(-c3ccccc3)cc2CN2CCCO2)c(F)c1`: the “activity change, negative = inhibition” value was 0.912% (inactive).

In the case of `O=c1c2c(-c3ccccc3)ccnc2[nH]n1-c1ccccc1`, the “activity change, negative = inhibition” value is 50.4% (inactive).

Consider `CN(C)CC(O)COc1ccc(C(C)(C)c2ccc(OCC(O)CN(C)C)cc2)cc1` (stereo unspecified), for which the Potency is 5.86 µM (active).

For the compound `COc1ccc2c3c(c(=O)oc2c1)C1O[C@](CCCCN2C(=O)c4ccccc4C2=O)(Cc2c1ccc1ccccc21)O3`, the activity change, negative = inhibition was 44.1% [at 5.75 µM] (inactive).

With `O=C(CCNC(=O)c1ccc(Br)cc1)Nc1cccc(S(=O)(=O)N2CCCCC2)c1`, the “activity change, negative = inhibition” value was 17.9% (inactive).
